# Test results: paper PMC7862700, “An all-to-all approach to the identification of sequence-specific readers for epigenetic DNA modifications on cytosine”
# How the values were obtained:
# Assay in all cases: DAPPL (digital affinity profiling via proximity ligation, sequencing); 10 mM Tris-HCl pH 7.5, 50 mM NaCl, 1 mM DTT, 4% glycerol, room temperature, 30 min; GST-TFs on glutathione beads, 16-mer random dsDNA library, 0.1% formaldehyde crosslink after washing; high values mean tight binding
# FLI1 = biological target: T1, FLI1 (Homo sapiens, UniProt Q01543 1-452); details: protein: recombinant; tags: N-terminal GST; dsDNA, one strand shown
# T1 sequence: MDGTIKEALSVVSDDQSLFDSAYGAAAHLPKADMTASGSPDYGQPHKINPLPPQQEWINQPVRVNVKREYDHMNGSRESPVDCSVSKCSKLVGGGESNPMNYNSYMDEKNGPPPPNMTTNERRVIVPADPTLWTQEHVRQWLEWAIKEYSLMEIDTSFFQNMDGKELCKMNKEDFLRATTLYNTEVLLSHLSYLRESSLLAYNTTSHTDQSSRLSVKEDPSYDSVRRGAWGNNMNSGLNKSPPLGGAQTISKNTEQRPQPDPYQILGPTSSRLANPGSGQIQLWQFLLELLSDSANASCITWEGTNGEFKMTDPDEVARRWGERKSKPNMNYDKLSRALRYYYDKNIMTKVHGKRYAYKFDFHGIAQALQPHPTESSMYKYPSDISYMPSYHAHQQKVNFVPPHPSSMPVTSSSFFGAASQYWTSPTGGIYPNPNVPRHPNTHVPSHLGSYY
# Summary of the method: (§1)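 Human transcription factors fused to GST were expressed in yeast, captured on glutathione beads, given DNA barcodes and pooled with a GST-only negative control. Pools were incubated with 200 nmole of a 16-mer random double-stranded DNA library in Tris/NaCl/DTT/glycerol buffer at room temperature for 30 min. They were then washed, crosslinked with 0.1% formaldehyde, proximity-ligated (BsaI/T4 ligase, 1 h, 37 °C), PCR-amplified and sequenced on an Illumina NextSeq500. Binding signal is each 6-mer's read frequency for a factor divided by its frequency for the GST control.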
# ELK1 = biological target: T2, ELK1 (Homo sapiens, UniProt P19419 1-428); details: protein: recombinant; tags: N-terminal GST; dsDNA, one strand shown
# T2 sequence: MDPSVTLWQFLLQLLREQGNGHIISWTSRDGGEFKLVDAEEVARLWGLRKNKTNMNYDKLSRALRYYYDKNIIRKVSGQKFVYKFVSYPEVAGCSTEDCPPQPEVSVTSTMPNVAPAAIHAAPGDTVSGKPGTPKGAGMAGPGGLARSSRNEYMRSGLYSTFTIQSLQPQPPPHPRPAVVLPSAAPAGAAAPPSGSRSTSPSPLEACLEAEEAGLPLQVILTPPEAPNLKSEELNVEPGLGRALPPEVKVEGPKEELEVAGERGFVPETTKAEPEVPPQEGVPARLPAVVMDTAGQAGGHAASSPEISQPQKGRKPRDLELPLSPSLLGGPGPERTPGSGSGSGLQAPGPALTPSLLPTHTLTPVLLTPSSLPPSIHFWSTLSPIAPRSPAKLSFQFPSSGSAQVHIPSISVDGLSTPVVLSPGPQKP
# Summary of the method: as §1
# GABPA = biological target: T3, GABPA (Homo sapiens, UniProt Q06546 1-454); details: protein: recombinant; tags: N-terminal GST; dsDNA, one strand shown
# T3 sequence: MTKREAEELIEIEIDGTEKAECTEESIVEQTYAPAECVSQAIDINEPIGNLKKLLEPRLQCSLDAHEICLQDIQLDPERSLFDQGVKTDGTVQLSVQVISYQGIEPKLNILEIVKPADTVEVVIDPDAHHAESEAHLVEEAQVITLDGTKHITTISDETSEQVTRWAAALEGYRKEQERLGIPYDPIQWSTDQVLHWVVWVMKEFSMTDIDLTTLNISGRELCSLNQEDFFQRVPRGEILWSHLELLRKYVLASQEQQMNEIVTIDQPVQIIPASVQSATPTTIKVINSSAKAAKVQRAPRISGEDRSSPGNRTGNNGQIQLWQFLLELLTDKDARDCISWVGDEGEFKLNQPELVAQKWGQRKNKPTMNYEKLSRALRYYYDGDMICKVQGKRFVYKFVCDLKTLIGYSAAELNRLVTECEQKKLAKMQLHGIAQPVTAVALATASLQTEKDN
# Summary of the method: as §1
# ERG = biological target: T4, ERG (Homo sapiens, UniProt P11308 1-479); details: protein: recombinant; tags: N-terminal GST; dsDNA, one strand shown
# T4 sequence: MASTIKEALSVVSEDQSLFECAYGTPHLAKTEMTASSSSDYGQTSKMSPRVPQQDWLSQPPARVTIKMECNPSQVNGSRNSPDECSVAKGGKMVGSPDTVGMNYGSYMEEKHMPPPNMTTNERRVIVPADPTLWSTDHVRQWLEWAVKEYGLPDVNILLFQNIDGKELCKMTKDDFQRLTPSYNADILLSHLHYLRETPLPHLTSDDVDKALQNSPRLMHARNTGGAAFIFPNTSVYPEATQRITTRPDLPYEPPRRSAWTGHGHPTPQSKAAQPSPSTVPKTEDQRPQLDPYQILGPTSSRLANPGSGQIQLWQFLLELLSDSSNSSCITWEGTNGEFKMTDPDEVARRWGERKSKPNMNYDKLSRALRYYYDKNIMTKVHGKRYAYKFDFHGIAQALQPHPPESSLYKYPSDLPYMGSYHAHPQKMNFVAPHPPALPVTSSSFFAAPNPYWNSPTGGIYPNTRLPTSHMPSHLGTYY
# Summary of the method: as §1
# ELF1 = ELF1 (Homo sapiens, UniProt P32519 1-619); details: protein: recombinant; tags: N-terminal GST; dsDNA, one strand shown
# Summary of the method: as §1
# EHF = biological target: T5, EHF (Homo sapiens, UniProt Q9NZC4 1-300); details: protein: recombinant; tags: N-terminal GST; dsDNA, one strand shown
# T5 sequence: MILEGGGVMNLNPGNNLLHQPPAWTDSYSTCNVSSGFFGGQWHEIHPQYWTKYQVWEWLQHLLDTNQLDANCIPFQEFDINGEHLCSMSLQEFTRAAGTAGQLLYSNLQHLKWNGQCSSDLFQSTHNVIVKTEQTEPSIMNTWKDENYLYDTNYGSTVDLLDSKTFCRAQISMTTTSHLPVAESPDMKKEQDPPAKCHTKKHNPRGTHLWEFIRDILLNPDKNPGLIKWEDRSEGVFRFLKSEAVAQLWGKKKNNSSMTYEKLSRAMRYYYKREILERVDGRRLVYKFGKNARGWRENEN
# Summary of the method: as §1
# SPI1 = SPI1 (Homo sapiens, UniProt P17947 1-270); details: protein: recombinant; tags: N-terminal GST; dsDNA, one strand shown
# Summary of the method: as §1
# SPIB = SPIB (Homo sapiens, UniProt Q01892 1-262); details: protein: recombinant; tags: N-terminal GST; dsDNA, one strand shown
# Summary of the method: as §1
# ELK3 = biological target: T6, ELK3 (Homo sapiens, UniProt P41970 1-407); details: protein: recombinant; tags: N-terminal GST; dsDNA, one strand shown
# T6 sequence: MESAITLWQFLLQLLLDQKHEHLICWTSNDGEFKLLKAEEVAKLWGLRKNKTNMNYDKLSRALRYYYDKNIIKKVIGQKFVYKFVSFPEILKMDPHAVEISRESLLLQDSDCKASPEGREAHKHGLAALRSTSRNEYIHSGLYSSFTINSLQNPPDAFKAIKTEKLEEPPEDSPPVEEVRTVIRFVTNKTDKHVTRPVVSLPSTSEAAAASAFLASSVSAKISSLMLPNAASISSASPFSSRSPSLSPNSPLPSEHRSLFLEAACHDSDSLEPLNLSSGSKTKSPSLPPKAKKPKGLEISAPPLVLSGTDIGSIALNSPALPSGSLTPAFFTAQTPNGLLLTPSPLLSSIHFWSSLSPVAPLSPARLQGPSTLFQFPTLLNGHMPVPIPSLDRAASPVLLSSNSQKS
# Summary of the method: as §1
# FEV = biological target: T7, FEV (Homo sapiens, UniProt Q99581 1-238); details: protein: recombinant; tags: N-terminal GST; dsDNA, one strand shown
# T7 sequence: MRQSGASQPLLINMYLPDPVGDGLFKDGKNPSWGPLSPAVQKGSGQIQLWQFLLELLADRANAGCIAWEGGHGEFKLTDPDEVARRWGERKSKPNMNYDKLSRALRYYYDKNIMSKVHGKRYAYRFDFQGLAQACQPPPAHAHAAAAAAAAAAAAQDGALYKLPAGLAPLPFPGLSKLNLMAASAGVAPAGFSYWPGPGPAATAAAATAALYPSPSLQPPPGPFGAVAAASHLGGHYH
# Summary of the method: as §1
# ETV5 = ETV5 (Homo sapiens, UniProt P41161 1-510); details: protein: recombinant; tags: N-terminal GST; dsDNA, one strand shown
# Summary of the method: as §1
# HSF1 = HSF1 (Homo sapiens, UniProt Q00613 1-529); details: protein: recombinant; tags: N-terminal GST; chain copies: 3; dsDNA, one strand shown
# Summary of the method: as §1
# SPIC = biological target: T8, SPIC (Homo sapiens, UniProt Q8N5J4 1-248); details: protein: recombinant; tags: N-terminal GST; dsDNA, one strand shown
# T8 sequence: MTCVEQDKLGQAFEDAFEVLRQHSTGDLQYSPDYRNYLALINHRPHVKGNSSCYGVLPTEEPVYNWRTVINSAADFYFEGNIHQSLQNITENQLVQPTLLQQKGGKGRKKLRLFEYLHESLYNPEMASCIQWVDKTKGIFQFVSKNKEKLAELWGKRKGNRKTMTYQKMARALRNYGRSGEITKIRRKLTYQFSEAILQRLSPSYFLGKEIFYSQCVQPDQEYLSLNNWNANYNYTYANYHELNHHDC
# Summary of the method: as §1
# ELF4 = ELF4 (Homo sapiens, UniProt Q99607 1-663); details: protein: recombinant; tags: N-terminal GST; dsDNA, one strand shown
# Summary of the method: as §1
# ELK4 = biological target: T9, ELK4 (Homo sapiens, UniProt P28324-2 1-405); details: protein: recombinant; tags: N-terminal GST; dsDNA, one strand shown
# T9 sequence: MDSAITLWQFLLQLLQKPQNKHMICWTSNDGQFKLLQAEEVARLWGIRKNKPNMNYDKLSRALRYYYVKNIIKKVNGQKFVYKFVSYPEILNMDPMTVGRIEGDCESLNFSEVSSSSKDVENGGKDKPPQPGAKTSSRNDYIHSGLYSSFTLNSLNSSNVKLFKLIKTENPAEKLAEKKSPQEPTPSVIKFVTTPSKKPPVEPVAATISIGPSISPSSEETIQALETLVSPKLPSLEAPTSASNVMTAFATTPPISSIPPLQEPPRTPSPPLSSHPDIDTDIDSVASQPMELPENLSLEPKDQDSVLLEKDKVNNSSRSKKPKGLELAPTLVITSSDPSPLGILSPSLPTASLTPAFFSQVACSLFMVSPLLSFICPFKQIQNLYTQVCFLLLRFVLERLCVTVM
# Summary of the method: as §1
# ETV2 = biological target: T10, ETV2 (Homo sapiens, UniProt O00321 1-342); details: protein: recombinant; tags: N-terminal GST; dsDNA, one strand shown
# T10 sequence: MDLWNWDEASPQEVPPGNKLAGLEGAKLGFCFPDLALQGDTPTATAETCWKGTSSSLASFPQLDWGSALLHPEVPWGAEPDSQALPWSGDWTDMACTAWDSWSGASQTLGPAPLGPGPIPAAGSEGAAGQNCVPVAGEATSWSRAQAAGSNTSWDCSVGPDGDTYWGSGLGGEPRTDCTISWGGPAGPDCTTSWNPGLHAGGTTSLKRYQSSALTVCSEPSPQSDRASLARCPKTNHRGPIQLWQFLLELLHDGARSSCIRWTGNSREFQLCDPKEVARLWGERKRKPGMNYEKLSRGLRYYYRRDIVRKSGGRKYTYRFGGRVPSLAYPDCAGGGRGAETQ
# Summary of the method: as §1
# ELF3 = biological target: T11, ELF3 (Homo sapiens, UniProt P78545 1-371); details: protein: recombinant; tags: N-terminal GST; dsDNA, one strand shown
# T11 sequence: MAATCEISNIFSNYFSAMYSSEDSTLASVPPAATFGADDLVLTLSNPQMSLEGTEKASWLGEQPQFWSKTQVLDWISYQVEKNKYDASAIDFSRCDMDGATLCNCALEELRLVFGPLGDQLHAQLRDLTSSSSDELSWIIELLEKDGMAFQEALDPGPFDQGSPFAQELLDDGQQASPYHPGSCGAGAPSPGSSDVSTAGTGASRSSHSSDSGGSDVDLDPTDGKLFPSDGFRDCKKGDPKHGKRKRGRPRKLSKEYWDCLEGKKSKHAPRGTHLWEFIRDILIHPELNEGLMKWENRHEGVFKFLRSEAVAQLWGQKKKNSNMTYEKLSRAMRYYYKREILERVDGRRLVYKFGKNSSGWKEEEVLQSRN
# Summary of the method: as §1
# CRX = CRX (Homo sapiens, UniProt O43186 1-299); details: protein: recombinant; tags: N-terminal GST; dsDNA, one strand shown
# Summary of the method: as §1
# ETV1 = ETV1 (Homo sapiens, UniProt P50549 1-477); details: protein: recombinant; tags: N-terminal GST; dsDNA, one strand shown
# Summary of the method: as §1
# ETV5, sequence (P41161 whole entry): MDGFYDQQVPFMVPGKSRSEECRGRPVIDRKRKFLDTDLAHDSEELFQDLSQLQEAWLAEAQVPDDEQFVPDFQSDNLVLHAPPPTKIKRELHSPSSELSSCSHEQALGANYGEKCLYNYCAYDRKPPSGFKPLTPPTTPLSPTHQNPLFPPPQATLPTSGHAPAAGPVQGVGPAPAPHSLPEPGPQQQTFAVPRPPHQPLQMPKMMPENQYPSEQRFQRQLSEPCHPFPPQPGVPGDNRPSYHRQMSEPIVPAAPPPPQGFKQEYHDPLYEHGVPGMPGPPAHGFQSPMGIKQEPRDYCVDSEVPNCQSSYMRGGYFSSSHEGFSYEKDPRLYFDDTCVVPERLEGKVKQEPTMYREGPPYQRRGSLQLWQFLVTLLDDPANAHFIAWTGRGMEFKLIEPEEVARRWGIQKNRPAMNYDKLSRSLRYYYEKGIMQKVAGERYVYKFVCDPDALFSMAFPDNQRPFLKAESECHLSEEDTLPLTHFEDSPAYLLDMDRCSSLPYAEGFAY
# ETV1, sequence (P50549 whole entry): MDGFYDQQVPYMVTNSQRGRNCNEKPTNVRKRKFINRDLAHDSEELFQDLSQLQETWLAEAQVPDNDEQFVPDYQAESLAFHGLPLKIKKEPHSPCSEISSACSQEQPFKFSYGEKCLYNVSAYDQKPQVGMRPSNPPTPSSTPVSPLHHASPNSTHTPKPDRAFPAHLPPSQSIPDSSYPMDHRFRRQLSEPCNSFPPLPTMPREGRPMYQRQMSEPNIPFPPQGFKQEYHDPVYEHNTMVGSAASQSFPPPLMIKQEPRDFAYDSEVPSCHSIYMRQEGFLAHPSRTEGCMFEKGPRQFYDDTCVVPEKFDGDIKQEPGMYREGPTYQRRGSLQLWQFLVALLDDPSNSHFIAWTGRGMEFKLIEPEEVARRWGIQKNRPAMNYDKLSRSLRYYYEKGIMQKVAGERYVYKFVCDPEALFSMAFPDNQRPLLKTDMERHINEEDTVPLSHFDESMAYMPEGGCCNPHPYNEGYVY
# ELF4, sequence (Q99607 whole entry): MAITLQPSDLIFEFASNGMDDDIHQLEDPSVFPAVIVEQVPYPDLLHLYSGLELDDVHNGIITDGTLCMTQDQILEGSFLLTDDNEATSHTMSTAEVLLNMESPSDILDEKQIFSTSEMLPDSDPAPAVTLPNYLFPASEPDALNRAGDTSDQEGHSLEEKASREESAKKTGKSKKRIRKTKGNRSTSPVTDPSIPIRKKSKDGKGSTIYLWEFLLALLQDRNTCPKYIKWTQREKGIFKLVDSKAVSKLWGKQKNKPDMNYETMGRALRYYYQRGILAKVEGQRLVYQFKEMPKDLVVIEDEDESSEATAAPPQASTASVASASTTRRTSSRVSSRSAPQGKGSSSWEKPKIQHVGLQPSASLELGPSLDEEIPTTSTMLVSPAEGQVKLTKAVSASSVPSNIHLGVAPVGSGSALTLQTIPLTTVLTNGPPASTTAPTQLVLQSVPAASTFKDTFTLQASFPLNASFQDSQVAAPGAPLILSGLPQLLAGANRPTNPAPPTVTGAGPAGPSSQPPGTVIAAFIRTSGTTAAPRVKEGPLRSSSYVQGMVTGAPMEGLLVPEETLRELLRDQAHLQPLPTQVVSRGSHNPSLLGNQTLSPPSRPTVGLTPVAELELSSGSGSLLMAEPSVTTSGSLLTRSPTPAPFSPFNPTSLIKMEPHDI
# HSF1, sequence (Q00613 whole entry): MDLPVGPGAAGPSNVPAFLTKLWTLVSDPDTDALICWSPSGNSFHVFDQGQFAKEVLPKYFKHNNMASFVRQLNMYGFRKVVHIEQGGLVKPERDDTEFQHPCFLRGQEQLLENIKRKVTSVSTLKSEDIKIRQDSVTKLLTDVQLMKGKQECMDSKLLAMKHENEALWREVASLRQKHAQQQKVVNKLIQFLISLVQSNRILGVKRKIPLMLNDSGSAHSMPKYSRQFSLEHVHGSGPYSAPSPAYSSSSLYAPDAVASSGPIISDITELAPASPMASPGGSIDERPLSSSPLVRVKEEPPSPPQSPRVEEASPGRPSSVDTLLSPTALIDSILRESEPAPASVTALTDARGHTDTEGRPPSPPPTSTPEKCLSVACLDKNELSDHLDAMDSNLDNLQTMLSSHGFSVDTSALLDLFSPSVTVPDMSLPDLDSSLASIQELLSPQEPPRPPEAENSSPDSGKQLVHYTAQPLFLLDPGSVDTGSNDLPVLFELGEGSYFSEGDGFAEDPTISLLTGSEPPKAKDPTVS
# SPIB, sequence (Q01892 whole entry): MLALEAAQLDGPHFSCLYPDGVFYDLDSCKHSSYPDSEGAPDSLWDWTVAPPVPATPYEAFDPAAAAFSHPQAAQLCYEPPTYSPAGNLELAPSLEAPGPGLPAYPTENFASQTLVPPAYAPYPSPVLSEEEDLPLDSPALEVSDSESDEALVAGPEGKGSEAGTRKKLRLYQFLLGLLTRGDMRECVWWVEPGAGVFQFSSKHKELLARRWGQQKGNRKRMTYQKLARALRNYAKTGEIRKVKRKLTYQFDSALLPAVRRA
# CRX, sequence (O43186 whole entry): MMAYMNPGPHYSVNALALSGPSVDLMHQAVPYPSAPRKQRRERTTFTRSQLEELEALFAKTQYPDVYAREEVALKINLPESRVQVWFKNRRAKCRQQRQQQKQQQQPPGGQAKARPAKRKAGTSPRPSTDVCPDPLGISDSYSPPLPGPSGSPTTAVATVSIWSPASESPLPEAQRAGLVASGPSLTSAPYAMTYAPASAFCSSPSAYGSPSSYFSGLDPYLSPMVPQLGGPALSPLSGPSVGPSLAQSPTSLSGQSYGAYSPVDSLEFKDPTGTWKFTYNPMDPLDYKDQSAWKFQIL
# ELF1, sequence (P32519 whole entry): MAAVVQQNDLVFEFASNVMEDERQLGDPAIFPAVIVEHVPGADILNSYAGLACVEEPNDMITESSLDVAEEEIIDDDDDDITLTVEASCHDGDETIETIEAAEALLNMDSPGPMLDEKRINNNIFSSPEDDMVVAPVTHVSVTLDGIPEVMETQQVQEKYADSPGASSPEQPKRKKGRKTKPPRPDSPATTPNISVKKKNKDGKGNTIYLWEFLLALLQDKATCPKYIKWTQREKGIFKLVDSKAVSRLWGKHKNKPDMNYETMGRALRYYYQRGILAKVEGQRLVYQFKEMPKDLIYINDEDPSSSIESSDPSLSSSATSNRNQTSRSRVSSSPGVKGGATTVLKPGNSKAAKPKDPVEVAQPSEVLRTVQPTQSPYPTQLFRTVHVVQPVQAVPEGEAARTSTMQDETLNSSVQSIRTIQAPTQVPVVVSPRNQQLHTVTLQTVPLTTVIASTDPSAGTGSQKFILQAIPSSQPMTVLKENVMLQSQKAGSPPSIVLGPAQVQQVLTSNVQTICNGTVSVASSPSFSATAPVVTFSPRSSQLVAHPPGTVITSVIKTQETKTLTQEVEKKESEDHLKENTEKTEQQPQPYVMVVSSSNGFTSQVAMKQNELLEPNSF
sequence,measurement,setting,value
TACTAT,binding signal,FLI1,"1.5 fold enrichment (6-mer frequency, TF over GST control)"
same,binding signal,ELK1,"1.24 fold enrichment (6-mer frequency, TF over GST control)"
same,binding signal,GABPA,"1.44 fold enrichment (6-mer frequency, TF over GST control)"
same,binding signal,ERG,"1.33 fold enrichment (6-mer frequency, TF over GST control)"
same,binding signal,ELF1,"1.31 fold enrichment (6-mer frequency, TF over GST control)"
same,binding signal,EHF,"1.39 fold enrichment (6-mer frequency, TF over GST control)"
same,binding signal,SPI1,"1.3 fold enrichment (6-mer frequency, TF over GST control)"
same,binding signal,SPIB,"1.42 fold enrichment (6-mer frequency, TF over GST control)"
same,binding signal,ELK3,"1.24 fold enrichment (6-mer frequency, TF over GST control)"
same,binding signal,FEV,"1.31 fold enrichment (6-mer frequency, TF over GST control)"
same,binding signal,ETV5,"1.31 fold enrichment (6-mer frequency, TF over GST control)"
same,binding signal,HSF1,"1.37 fold enrichment (6-mer frequency, TF over GST control)"
same,binding signal,SPIC,"1.45 fold enrichment (6-mer frequency, TF over GST control)"
same,binding signal,ELF4,"1.35 fold enrichment (6-mer frequency, TF over GST control)"
same,binding signal,ELK4,"1.33 fold enrichment (6-mer frequency, TF over GST control)"
same,binding signal,ETV2,"1.4 fold enrichment (6-mer frequency, TF over GST control)"
same,binding signal,ELF3,"1.2 fold enrichment (6-mer frequency, TF over GST control)"
same,binding signal,CRX,"1.48 fold enrichment (6-mer frequency, TF over GST control)"
same,binding signal,ETV1,"1.28 fold enrichment (6-mer frequency, TF over GST control)"
